# A3G deaminase = inhibitors of human APOBEC3G DNA deaminase; Q9HC16; recombinant A3G, ssDNA deamination FAM/TAMRA fluorescence; inhibition, % at 20 µM; hit rate 0.28% among 330,000;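 active = inhibition of at least 40% at 20 µM, with no more than 30% in the related APOBEC3A deaminase screen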
# Target sequence (Q9HC16 whole entry, looked up): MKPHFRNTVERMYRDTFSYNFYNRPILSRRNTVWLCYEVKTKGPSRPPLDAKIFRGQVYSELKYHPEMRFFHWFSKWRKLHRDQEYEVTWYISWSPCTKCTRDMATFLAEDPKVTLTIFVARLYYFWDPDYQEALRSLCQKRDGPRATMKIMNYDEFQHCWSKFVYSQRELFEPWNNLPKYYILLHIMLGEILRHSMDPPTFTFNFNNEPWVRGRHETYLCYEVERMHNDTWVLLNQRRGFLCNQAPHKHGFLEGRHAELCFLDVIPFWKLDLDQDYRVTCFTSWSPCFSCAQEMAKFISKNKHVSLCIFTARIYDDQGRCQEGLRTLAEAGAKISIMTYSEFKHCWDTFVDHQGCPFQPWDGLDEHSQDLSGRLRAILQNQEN
# A3A deaminase = human APOBEC3A DNA deaminase inhibition; P31941; recombinant A3A, FAM/TAMRA ssDNA deamination fluorescence; inhibition, % at 20 µM; hit rate 0.41% among 330,000;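 active = at least 40% inhibition at 20 µM here, with at most 30% in a related deaminase screen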
# Target sequence (P31941 whole entry, looked up): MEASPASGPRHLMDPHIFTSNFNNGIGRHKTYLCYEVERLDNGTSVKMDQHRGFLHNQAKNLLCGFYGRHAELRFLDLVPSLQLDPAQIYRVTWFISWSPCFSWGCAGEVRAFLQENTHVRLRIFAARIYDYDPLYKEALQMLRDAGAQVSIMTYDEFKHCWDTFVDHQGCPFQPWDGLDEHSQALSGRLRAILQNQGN
# TAG inh = triacylglycerol accumulation inhibition | H9c2 cells, Nile Red lipid (TAG) fluorescence; cells loaded with 200 µM oleic acid | inhibition, % at 12.5 µM | AID 651582 | hit rate 0.66% among 230,000;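 active = pattern-corrected inhibition of lipid staining of at least 50% with the nuclear-stain viability signal not falling by more than 50%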
# PfGluPho inh = PfG6PD (Plasmodium falciparum) enzyme inhibition; PfGluPho enzyme, NADPH resazurin-diaphorase fluorescence; inhibition, % at 20 µM; hit rate 0.78% among 350,000; AID 504690;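 active = inhibition reaching at least a set limit at 20 µM in the primary screen, cut at about 59% in these data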
# H9c2 protect = modulators protecting cardiomyocytes from myocardial damage | H9c2 cardiomyocytes, H2O2 injury protection, ATPLite, 2 h | protection from H2O2 cell death, % at 20 µM | hit rate 0.63% among 360,000;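 active = compounds giving at least 50% protection of heart cells from peroxide-induced death in the single-dose screen, raw or plate-pattern-corrected value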
# NadD inh = blocks S. aureus nicotinate mononucleotide adenylyltransferase | purified NadD enzyme, colorimetric absorbance read-out | inhibition, % at 20 µM | hit rate 0.78% among 360,000; in the data active = inhibition above about 26%
# A number is an active result; – = inactive; · = no result given. In the library only some 2.9% were active in any assay of this set; here they are far more common.
SMILES,A3G deaminase,A3A deaminase,TAG inh,PfGluPho inh,H9c2 protect,NadD inh
O=C(NC1CC1)c1cccc(NC(=O)C2CCN(S(=O)(=O)c3cccc(C(F)(F)F)c3)CC2)c1,·,·,–,–,–,–
O=C(CSc1ccc(-c2ccccn2)nn1)N1CCCc2ccccc21,–,–,–,–,52,–
Cc1ccc(C)c(N(C)C(=O)CCS(=O)(=O)c2cccc3nonc23)c1,–,–,·,–,–,–
O=C(Sc1cccc2cccnc12)c1ccc(F)cc1,–,–,·,·,·,·
Cc1ccc2ccc(C(Nc3ccccn3)c3ccccc3)c(O)c2n1 (stereo not drawn),–,–,–,–,88,–
N#Cc1ccc(C(=O)N(Cc2ccco2)c2c(N)n(Cc3ccccc3)c(=O)[nH]c2=O)cc1,–,–,–,–,–,–
CCOC(=O)Cc1cc(=O)n2[nH]c(-c3ccccc3)cc2n1,–,–,·,–,–,–
CCc1ccc(C(=O)CCC(=O)Nc2cccc(S(=O)(=O)N3CCCCC3)c2)cc1,–,–,–,–,–,–
CCOc1cc(CNc2ccc(S(N)(=O)=O)cc2)cc(Cl)c1OC,–,–,·,–,–,–
C=CCN1CCc2c(cc(O)c(O)c2Cl)C(c2ccccc2)C1 (stereo not drawn),–,–,–,–,75.5,–
O=C1C(Cl)=C(N2CCCCC2)C(=O)C(Cl)=C1c1cnc(N2CCCCC2)s1,–,–,·,88,–,33
CCOc1ccc(N=C2NC(=O)S/C2=C\c2ccc(N(C)C)cc2)cc1,–,–,–,–,–,37
C[C@@H]1CN([C@@H](C)CO)C(=O)c2c(c3ccccc3n2C)-c2ccccc2CO[C@H]1CN(C)S(=O)(=O)c1ccc(C(F)(F)F)cc1,·,·,–,–,–,–
O=C(CSc1ccccc1)N/N=C/c1ccccc1O,–,–,–,–,51,–
CC(C)c1ccc2[nH]c(O)c(N=NC(=O)c3cccc(S(=O)(=O)N4CCCCC4)c3)c2c1,–,–,·,–,–,31.2
CC(=O)Nc1ccc(N2CCc3c(C)c(C#N)c4nc5ccccc5n4c32)cc1,–,–,·,·,·,·
COc1cc(-c2cc(C(=O)N3CCN(c4ccccn4)CC3)c3ccccc3n2)cc(OC)c1OC,–,–,–,–,65,–
Cc1ccc(C)c(S(=O)(=O)N2CCN(C(=O)Cn3[nH]c(=O)c4ccccc4c3=O)CC2)c1,–,–,–,–,60.8,–
O=C(COC(=O)CCN1C(=O)/C(=C\C=C\c2ccccc2)SC1=S)Nc1cc(F)ccc1F,–,–,·,–,–,35
OC(c1ccco1)c1nc(-c2ccc(F)c(Cl)c2)cs1 (stereo not drawn),·,·,–,·,–,–
COc1cccc(COC(=O)C2CCN(C(=O)c3ccc(F)cc3)CC2)c1OC,–,–,–,–,–,–
Cc1[nH]n(-c2ccccc2)c(=O)c1C=Nc1cccc(F)c1,–,–,–,–,–,–
O=C(CN1CCN(S(=O)(=O)c2ccc(Br)cc2)CC1)c1ccc(O)c(O)c1,–,–,·,–,71,–
O=C1[C@H]2CCCC[C@H]2C(=O)N1CCCCN1CCN(c2nsc3ccccc23)CC1,–,–,–,–,–,–
Cc1cnc(C=O)c2cccc([N+](=O)[O-])c12,·,·,–,–,57,–
SMILES,A3G deaminase,A3A deaminase,TAG inh,PfGluPho inh,H9c2 protect,NadD inh
O=C(COC(=O)c1ccc(NS(=O)(=O)c2cccs2)cc1)Nc1nc2c(F)c(F)c(F)cc2s1,·,·,–,–,–,50
CC(=O)n1cc(Nc2ccc([N+](=O)[O-])cc2)c2ccccc21,–,–,–,–,–,–
Cc1sc2nc(CSCC(=O)Nc3c(F)cccc3F)[nH]c(=O)c2c1C,–,–,–,–,–,–
CCOc1cc(/C=C(/NC(C)=O)C(=O)O)cc(Cl)c1OCc1ccc(Br)cc1,–,–,–,–,–,–
O=C(CN1CCC(NC(=O)c2ccc(F)cc2)CC1)NCc1ccccc1F,–,–,·,–,–,–
Cc1cc(-n2c(SCC(=O)Nc3ccc(F)c(F)c3)nc3n[nH]c(C)c3c2=N)ccc1Cl,–,–,·,–,–,–
COC(=O)c1ccc(C(C(=O)NCc2ccccc2)N(Cc2cccs2)C(=O)c2cnccn2)cc1 (stereo not drawn),–,–,·,–,76.3,–
O=C1CN(C(=O)Cn2ncc(Cl)c(Cl)c2=O)c2ccccc2N1,·,·,69.3,–,–,–
Cc1ccnc2nc(C(=O)OCC(=O)c3ccc(NC(=O)CC(C)C)cc3)nn12,–,–,–,–,–,–
CC(Cc1ccccc1)NC(=S)CN1CCCC1=S (stereo not drawn),–,–,–,–,–,–
O=C(O)c1ccccc1NC(c1ccccc1)c1ccc2cccnc2c1O (stereo not drawn),·,·,–,–,59,–
COCCCNC(=O)c1c(N)n(-c2cccc(S(N)(=O)=O)c2)c2nc3ccccc3nc12,–,–,–,–,–,–
COCc1cc(C)nc(OCC(=O)N/N=C/c2ccc(O)cc2O)c1C#N,–,–,–,–,52,–
COC(=O)c1c[nH]n2c(=O)cc(CCl)nc12,–,–,·,–,–,–
COc1ccccc1-c1cc(-c2ccccc2)nc(SC(C(N)=O)c2ccccc2)c1C#N (stereo not drawn),–,–,–,–,–,35.8
Cc1ccc(C(=O)N2CCN(C)CC2)cc1S(=O)(=O)N1CCCCCC1,–,–,–,–,–,–
COc1ccccc1CN(C(=O)CNC(=O)c1ccco1)C(C(=O)NCC1CCCO1)c1ccccc1 (stereo not drawn),–,–,·,–,68,–
Cc1c(OCC(=O)C(C)(C)C)ccc2c(-c3ccccc3)cc(=O)oc12,–,–,–,–,–,–
CCOc1cc(/C=N/Nc2nc(-c3cccc(S(=O)(=O)N4CCCC4)c3)cs2)ccc1O,–,–,·,–,–,45
Cn1c(O)c(N=NC(=O)c2cc(-c3cccs3)nc3ccccc23)c2ccccc21,–,–,·,–,–,45
CCCCc1ccc(NS(=O)(=O)c2cccc(C(=O)N3CCNC(=O)C3)c2)cc1,–,–,–,–,–,–
Oc1ccc(/C=N/Nc2nc(N3CCCC3)nc(N3CCCC3)n2)cc1O,–,–,–,–,75.9,–
CC1CCN(C(=O)C2CCC(CNS(=O)(=O)c3ccc4c(c3)C(C)(C)C(=O)N4C)CC2)CC1 (stereo not drawn),·,·,–,·,–,–
Oc1ccccc1C(Nc1nccs1)c1ccc2cccnc2c1O (stereo not drawn),–,–,52,–,–,37
OC1CCN(c2c3c(nc4cc(-c5cccc(F)c5)nn24)CCCC3)CC1,–,–,·,–,59.3,–
O=C(COc1ccccc1[N+](=O)[O-])NCCCN1CCCC1=O,–,–,–,–,–,–
COC(=O)C1=C(C)N(C)C(=O)NC1c1c(O)ccc2ccccc12 (stereo not drawn),–,–,–,–,–,–
CCC[n+]1c(C)sc2c3c(ccc21)CCCC3,–,–,–,–,–,44

# Compound activity from PubChem.
